From PubChem BioAssay (NCI)
Compounds without any hit were thinned out: in the full panel of roughly 79,000, 15% have a hit. The source made the active and inactive calls. Rule as the data show it: active = growth inhibition above about 70%; inactive = the rest. *1 amine or outer side, *2 acyl side, *3 side chain or, on linkers, in order; H or OH if unused. Where a SMILES comes first, the peptide text is derived from it. Bridges are numbered along the chain shown (N, C = ends). Roman numbers before positions name the chains, in order. [ ]: non-standard residue; d: D form. Actinocin(9to1) = Cc1c2oc3c(C)ccc(C(=O)[*:1])c3nc-2c(C(=O)[*:2])c(N)c1=O; NMeF = CN[CH](Cc1ccccc1)C(=O)O; Sar = CNCC(=O)O

Key:
[1] = NCI Yeast Anticancer Drug Screen. Data for the rad50 strain (AID 155);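 also: 0% = growth of vehicle-only cultures of the same strain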; conditions: S. cerevisiae rad50 strain growth inhibition; at 50.0 µM; hits give high values
Summary of the method: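 DNA repair mutant yeast, compound exposure, growth read-out; inhibition is taken relative to vehicle.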

[2] = NCI Yeast Anticancer Drug Screen. Data for the mec2-1 strain (AID 157); conditions: S. cerevisiae mec2-1 strain, at 50.0 µM, hits give high values
Summary of the method: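 Cells of the genetically defined mec2-1 yeast strain are incubated with test compound. Inhibition of growth is calculated against vehicle-treated controls.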

[3] = NCI Yeast Anticancer Drug Screen. Data for the sgs1 mgt1 strain (AID 161);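 also: 0% = growth of cultures given vehicle only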; conditions: S. cerevisiae sgs1 mgt1 strain, at 50.0 µM, hits give high values
Summary of the method: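 Genetically altered yeast, compound exposure, growth inhibition relative to vehicle.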

[4] = NCI Yeast Anticancer Drug Screen. Data for the cln2 rad14 strain (AID 165);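 also: 0% = growth equal to vehicle treated cultures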; conditions: S. cerevisiae cln2 rad14 strain, at 50.0 µM, hits give high values
Summary of the method: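 The screen exposed genetically defined yeast (cln2 rad14) to test compounds and scored growth inhibition relative to vehicle-treated controls.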

[5] = NCI Yeast Anticancer Drug Screen. Data for the bub3 strain (AID 167); conditions: S. cerevisiae bub3 mutant strain, at 50.0 µM, hits give high values
Summary of the method: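 In this screen, a yeast mutant lacking normal mitotic checkpoint function is challenged with compound. Relative growth versus vehicle gives the inhibition value.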

[6] = NCI Yeast Anticancer Drug Screen. Data for the mlh1 rad18 strain (AID 175); conditions: S. cerevisiae mlh1 rad18 strain growth inhibition; at 50.0 µM; hits give high values
Summary of the method: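 Compound-treated yeast growth, normalised to vehicle controls. Strain bears defined DNA repair mutations.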

Measured: growth inhibition

CCC1=C[C@H]2CN(CCc3c([nH]c4ccccc34)[C@@](C(=O)OC)(c3cc4c(cc3OC)N(C)[C@H]3C(C(=O)OC)=C[C@]5(CC)C=CCN6CC[C@]43[C@@H]65)C2)C1
inactive: [1] -14.7% | [2] -14.4% | [3] -4.75% | [4] -13.5% | [5] -0.8% | [6] -18.9%

COC(=O)C=Cc1ccc2nncnc2c1 (mixture of isomers)
inactive: [1] 24.1% | [2] 21.7% | [3] 8.15% | [4] 17.1% | [5] 36.4% | [6] -7.7%

CC1CN(CNC(=O)NCN2CC(C)OC(C)C2)CC(C)O1 (centres undefined)
inactive: [1] 15.7% | [2] -3.7% | [3] 24.8% | [4] 11.9% | [5] 0.95% | [6] -0.8%

CC(=O)Nc1cc([N+](=O)[O-])ccc1CC(O)c1ccccc1 (centres undefined)
inactive: [1] -2.25% | [2] -17.1% | [3] -4.1% | [4] -15.5% | [5] -1% | [6] -16.4%

Cc1cccc(NC(=O)O/N=C(\Cl)C(C)C)c1
inactive: [1] -13.8% | [2] -34.9% | [3] 70% | [4] 0.4% | [5] 35.4% | [6] -43.4%

Cc1ccc(S(=O)(=O)OC2C(C)OCOC3COCOC32)cc1 (centres undefined)
inactive: [1] -6.3% | [2] -6.45% | [3] 5.4% | [4] -13.7% | [5] 2.65% | [6] -9.85%

CCC(Cl)COP(=O)(OCC(Cl)CC)O/C(C)=C(/C)P(=O)(OCC(Cl)CC)OCC(Cl)CC (centres undefined)
inactive: [1] 32.9% | [2] 29.6% | [3] 42.4% | [4] 47.1% | [5] 8.6% | [6] 69%

COc1ccccc1NC(=S)N1CCC(CCCC2CCN(C(=S)Nc3ccccc3OC)CC2)CC1
inactive: [1] -30.3% | [2] -22.9% | [3] -9.75% | [4] -11.8% | [5] -20.9% | [6] -13.2%

O=C1/C(=C/c2ccccc2)Oc2cc(O)ccc21
inactive: [1] 31.9% | [2] -13.8% | [3] 33% | [4] 30.4% | [5] 27.4% | [6] 34.9%

COc1cccc2c(=O)c3c(oc12)CCC(C)C3 (centres undefined)
inactive: [1] -10.6% | [2] 4.35% | [3] 5.85% | [4] -35.7% | [5] -14.8% | [6] -9.4%

CC(CCOS(C)(=O)=O)OS(C)(=O)=O (centres undefined)
inactive: [1] 8.25% | [2] -5.2% | [3] 1.25% | [4] -3.25% | [5] 8.95% | [6] -7.6%

CCOC(=O)c1cc(C)nc2c1c(=O)n(-c1ccccc1)c(=O)n2CCCCN1CCN(c2ccccc2)CC1
inactive: [1] -1.7% | [2] -13.2% | [3] 4.8% | [4] 3.25% | [5] -21.8% | [6] -29.1%

O=C(O)c1ccccc1C(=O)OC1CC2C=CC1C21CC1 (centres undefined)
inactive: [1] -12.2% | [2] -13.2% | [3] -15.3% | [4] -1.9% | [5] -6.2% | [6] -9.75%

Nc1ccc2nnn(OC3CCCC3)c2c1
inactive: [1] 40.2% | [2] 13.9% | [3] 3.55% | [4] 9.4% | [5] -4.05% | [6] 0.4%

CCc1cccc(CC)c1NC1=CC(=O)C(=O)c2ccccc21
inactive: [1] 22.4% | [2] 11.4% | [3] 10% | [4] 18.8% | [5] 34.2% | [6] 18.2%

Cc1c2oc3c(C)ccc(C(=O)NC4C(=O)NC(C(C)C)C(=O)N5CCCC5C(=O)N(C)CC(=O)N(C)C(Cc5ccccc5)C(=O)OC4C)c3nc-2c(C(=O)NC2C(=O)NC(C(C)C)C(=O)N3CCCC3C(=O)N(C)CC(=O)N(C)C(Cc3ccccc3)C(=O)OC2C)c(N)c1=O (centres undefined) (I: TVP[Sar][NMeF] / II: TVP[Sar][NMeF]; ester I:1-I:C, II:1-II:C; linker I:N-II:N via Actinocin(9to1); configuration not given here)
inactive: [1] -0.6% | [2] 6.05% | [3] -12.7% | [4] 2.15% | [5] -23.6% | [6] -27.4%

OCC(O)C(O)C(OC1OC(CO)C(O)C(O)C1O)C(O)CO (centres undefined)
inactive: [1] -1.05% | [2] 37.8% | [3] 26.9% | [4] -2.2% | [5] 13.8% | [6] -3.2%

CC(c1ccccc1)n1cnc2c(=S)nc[nH]c21 (centres undefined)
inactive: [1] 17.1% | [2] -20.9% | [3] -7.55% | [4] 3.35% | [5] -5.85% | [6] -9.95%

COC(=O)NC(CI)c1ccccc1 (centres undefined)
inactive: [1] 14.7% | [2] -5.8% | [3] 7.55% | [4] 8.85% | [5] -6.35% | [6] 23.9%

C[N+]1(CSC(=O)c2ccccc2)CCCCC1
inactive: [1] 1.95% | [2] 11.5% | [3] 12.3% | [4] 1.6% | [5] -9.75% | [6] 24.9%

O=C(O)C(CS)NC1CC(=O)N(Cc2ccccc2)C1=O (centres undefined)
inactive: [1] 1.95% | [2] 9.8% | [3] 18.6% | [4] -19.3% | [5] -1.55% | [6] -8.25%

O=C(O)/C=C/n1c2ccccc2c(=O)c2ccccc21
inactive: [1] -10.1% | [2] -13.8% | [3] -20.9% | [4] 8.9% | [5] -7.7% | [6] -15%

Cc1cc(O)c(Br)cc1C
inactive: [1] 5.35% | [2] -33% | [3] 9.15% | [4] -5.45% | [5] 0.2% | [6] -9.45%

Cc1ccc(-n2cnc3sc4c(c3c2=O)CCCC4)cc1
inactive: [1] -12.2% | [2] -10.7% | [3] 0.7% | [4] -9.7% | [5] -7.65% | [6] -16.5%

CCN(CC)CCCC(C)Nc1cc(C)c2nc(C)cc(C)c2c1C (centres undefined)
inactive: [1] -22.1% | [2] 9.45% | [3] 17% | [4] -13% | [5] 3.4% | [6] -18.6%

COc1cc(OC)c(NC(N)=O)cc1Cl
inactive: [1] 2.3% | [2] -35% | [3] 3.55% | [4] 9.75% | [5] 5.75% | [6] -15.8%

C[N+](C)(CC(=O)Nc1ccc(Cl)cc1)Cc1ccc2c(c1)CCCC2
active: [1] 99.5% | [2] 99.8% | [3] 99.8% | [4] 99% | [5] 99.3% | [6] 99.7%

CC(O)(C(=O)O)C(NC(=O)c1ccccc1)C(=O)O (centres undefined)
inactive: [1] 12.2% | [2] 6.2% | [3] -2.5% | [4] 6.3% | [5] 11.1% | [6] 2.45%

CC1=COC2(CC1)OC1CC3C4CCC5CC(O)CCC5(C)C4CCC3(C)C1C2C (centres undefined)
inactive: [2] 60% | [4] 45.5% | [5] 39.5%
active: [1] 72.5% | [3] 87.3% | [6] 83%

CC(C)(O)CCc1ccccc1
inactive: [1] -7.75% | [2] -29.3% | [3] -14.2% | [4] 14.8% | [5] -19.3% | [6] 6.6%

CC(=O)/C(=C/N1CC(=O)NC1=S)C(=O)Nc1ccccc1
inactive: [1] -21.6% | [2] -23.2% | [3] -31.4% | [4] -0.35% | [5] -32.6% | [6] 2%

CCC(=O)N(O)C(C)(C)C
inactive: [1] 10.8% | [2] 0.65% | [3] 14.7% | [4] 7.55% | [5] 7.2% | [6] 22.1%

COc1ccc(-n2cnc3[nH]ncc3c2=O)cc1
inactive: [1] 1.7% | [2] 0.75% | [3] 0.05% | [4] -0.85% | [5] 12.3% | [6] -2.95%

CS/N=C(\c1ccccc1)N1CCOCC1
inactive: [1] -38.2% | [2] -5.7% | [3] -4.95% | [4] -21.1% | [5] 4.25% | [6] 5.2%

COC(=O)c1ccccc1N=NNc1ccc(C)c(Cl)c1
inactive: [1] 36.2% | [2] 0.55% | [3] -1.2% | [4] -11.4% | [5] 5.7% | [6] 5.15%

O=C1NC(c2ccccc2Cl)Nc2ccccc21 (centres undefined)
inactive: [1] -1.1% | [2] 4.1% | [3] 5.65% | [4] -32.1% | [5] 5.45% | [6] -27.1%

CN(C)CSC(=S)NCCNC(=S)SCN(C)C
inactive: [1] 1.6% | [2] -19.6% | [3] 24.8% | [4] 5.95% | [5] 4% | [6] -4.1%

COc1cc(N=C2C=CC(=O)C=C2)c2ncccc2c1
inactive: [1] 2.95% | [2] 1.05% | [3] 4.1% | [4] -33.1% | [5] -0.7% | [6] 3.75%

Cc1ccc(OP2(Oc3ccc(C)cc3)=NP(Oc3ccc(C)cc3)(Oc3ccc(C)cc3)=NP(Oc3ccc(C)cc3)(Oc3ccc(C)cc3)=N2)cc1
inactive: [1] 10.6% | [2] -4.15% | [3] -17.6% | [4] -4.5% | [5] 2.7% | [6] 0.4%
